About 83,000 compounds went through this panel and 20% of them were active in at least one assay; those are over-represented in the sample as a whole.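 Activity criterion: percent growth below 10, measured after cells in 96-well plates were exposed to a single compound concentration for 48 hours.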 Values without a mark were called inactive. The source made the active and inactive calls.
Legend:
Test in all cases: NCI-60 one-dose screen, 48 h (100 = growth as untreated, 0 = no growth, -100 = all killed)
Settings in all cases: 10 µM unless noted
[1] = test system: SR leukemia
[2] = test system: OVCAR-8 ovarian
[3] = test system: OVCAR-5 ovarian
[4] = test system: OVCAR-4 ovarian
[5] = test system: SK-OV-3 ovarian
[6] = test system: IGROV1 ovarian
[7] = test system: OVCAR-3 ovarian
[8] = test system: NCI/ADR-RES ovarian
[9] = test system: RPMI-8226 leukemia
[10] = test system: HS 578T breast

Row | SMILES | growth [1] | growth [2] | growth [3] | growth [4] | growth [5] | growth [6] | growth [7] | growth [8] | growth [9] | growth [10]
1 | COc1cc(-c2nn(-c3ccc(NC(=O)Nc4ccc(Cl)c(C(F)(F)F)c4)cc3)cc2-c2ccncc2)ccc1Cl | -1.8% (active) | 8.56% (active) | 25% | 23.1% | 10.7% | 25.9% | 10.9% | -1.19% (active) | – | –
2 | Cc1ccc2c(c1)C(=O)CCS2 | 118% | 100% | 97.5% | – | 95% | 104% | – | 111% | 100% | –
3 | Cc1sc(NC(=O)c2ccc(C(C)(C)C)cc2)c(C(=O)O)c1C | 62.8% | 56.5% | 94% | – | 103% | 70.9% | 71.7% | 58.9% | 47.2% | –
4 | CC([C@H]1CC=C2C3CCC4=C[C@@H](N(C)C)CC[C@]4(C)C3CC[C@@]21C)N(C)C (stereo not given in full) | 71.5% | 85.3% | 86.3% | 8.25% (active) | 80.3% | 50.8% | 42% | 68.8% | – | 61%
5 | CC(=O)/C(=C\c1c(-c2ccccc2)[nH]c2ccccc12)S(=O)(=O)c1ccccc1 | -35.9% (active) | 12.4% | 1.33% (active) | 17.7% | 19.3% | -5.76% (active) | -36.6% (active) | -5.66% (active) | – | 8.54% (active)
6 | C[n+]1c2ccccc2c(Nc2ccc(NS(=O)(=O)CCCCN=C(N)N)cc2)c2ccc(N)cc21 | – | 54.4% | 71.9% | 72.9% | 51% | 45.9% | 68.5% | 97.5% | 48.6% | 34.5%
7 | O=C(Nc1ccc(-n2cc(-c3ccncc3)c(-c3ccc(Cl)c(O)c3)n2)cc1)Nc1ccc(Cl)c(C(F)(F)F)c1 | -10.6% (active) | 1.06% (active) | 30.1% | 16.1% | 3.02% (active) | -0.0868% (active) | 2.48% (active) | 6.63% (active) | – | -38.6% (active)
8 | O=C(/C(Br)=C/c1ccccc1)c1ccccc1 | -24.9% (active) | -26.5% (active) | 58.3% | 25.7% | 105% | 27.5% | – | -11% (active) | – | –
9 | Oc1ccc(CN(Cc2ccc(C(F)(F)F)cc2)Cc2ccc(O)c3ncccc23)c2cccnc12 | 3.48% (active) | 11% | 44.5% | – | 17.8% | 20% | 37.5% | 6.89% (active) | 11.7% | –
10 | Cc1ccc(C(=O)NN)cc1 | 80.3% | – | 116% | 98.2% | 110% | 124% | – | 103% | – | –
11 | O=C(N/N=C/c1cc(Cl)ccc1O)C(=O)N/N=C/c1cc(Cl)ccc1O | 51.3% | 60.8% | 72.5% | – | 64.1% | 50.3% | 15.5% | 44.2% | 71.9% | –
12 | CCCCCCCCc1ccc(CCC(N)(CO)CO)cc1 | -32.8% (active) | -68.6% (active) | 56.8% | – | 83.6% | -37.9% (active) | -47.9% (active) | 9.65% (active) | -23.2% (active) | –
13 | COc1ccc(/C=N/c2cc(C(C)(C)C)nn2-c2ccccc2)cc1 | 78.4% | 97% | 113% | 109% | 101% | 125% | 125% | 118% | – | 107%
14 | O=C(Nc1ccc(-n2cc(-c3ccncc3)c(-c3ccc(Cl)c(O)c3)n2)cc1)c1cc(Cl)cc(Cl)c1 | 15.8% | 58.5% | 64.6% | 91.8% | 54.9% | 63% | 85.6% | 54.1% | – | -14.5% (active)
15 | C[C@]12CC[C@H]3[C@@H](CC[C@H]4C[C@@H](O)CC[C@@]43C)[C@@H]1CC(=O)C2 | 89.8% | 95.3% | 94.8% | 104% | 118% | 103% | 112% | 106% | – | –
16 | O=c1[nH]c2cc(O)ccc2n2cc3c(F)cccc3c12 | 9.4% (active) | 24.6% | 43.8% | – | -4.03% (active) | 16.9% | 30.3% | 17.2% | 46.2% | -26.1% (active)

Row | SMILES | growth [1] | growth [2] | growth [3] | growth [4] | growth [5] | growth [6] | growth [7] | growth [8] | growth [9] | growth [10]
17 | CCN(CC)c1ccc2nc3ccc(N=Nc4ccc(O)cc4)cc3[n+](-c3ccccc3)c2c1 | 49% | 56.8% | 113% | – | 89.7% | 8.59% (active) | -15.4% (active) | 101% | 30.6% | –
18 | CC1C(=O)CCCC1=O | 97.6% | 107% | 104% | – | 108% | 102% | 118% | 113% | 101% | –
19 | Cc1cc2cn3c4ccc(O)cc4nc(N)c3c2cc1C | -23.5% (active) | 5.39% (active) | 28.9% | – | – | 3% (active) | 16.5% | 9.17% (active) | -20.1% (active) | -16.3% (active)
20 | N#CCCCCCCCCCCC#N | 118% | 100% | 99.6% | – | 109% | 124% | 125% | 98.3% | 94.9% | –
21 | CCCCCCCCC/C(=N\NC(=O)c1ccncc1)c1ccc(O)c(O)c1O | 6.56% (active) | 13.8% | 48.6% | – | 24.3% | 24.9% | 25.6% | 7.59% (active) | 27.1% | –
22 | COC(=O)c1cc(=O)nc(N/N=C/c2ccccc2O)s1 | – | 97.5% | 104% | 50.8% | 103% | 88.6% | 88.6% | 89.3% | 87.9% | 108%
23 | O=C(Nc1cccc(Cn2c(=O)[nH]c3ccc(Oc4ncccn4)cc3c2=O)c1)c1ccc(Cl)cc1 | – | 31.8% | 99% | 31.5% | 66% | 66.9% | 65.1% | 71.2% | 25.5% | 49.2%
24 | COc1cc(-c2nn(-c3ccc(NC(=O)c4cc(Cl)cc(Cl)c4)cc3)cc2-c2ccncc2)ccc1Cl | 14.6% | 96.9% | 95.7% | 100% | 111% | 116% | 81% | 84.2% | – | –
25 | COc1cccc(-c2cc(-c3cc4ccccc4oc3=O)nc(N)n2)c1 | 92.3% | 111% | 98.2% | – | – | 70% | 95% | 105% | 108% | 80.8%
26 | COc1cc([C@@H]2c3cc4c(cc3[C@H](O)[C@H]3COC[C@@H]23)OCO4)cc(OC)c1OC | 25.9% | 98.9% | 101% | 85.8% | 98.3% | 71.1% | 56.8% | 64.9% | – | –
27 | COc1cc2cn3c4ccc(O)cc4[nH]c(=O)c3c2cc1OC | -17.5% (active) | 0.127% (active) | 30% | – | – | -3.23% (active) | – | 24.7% | -2.13% (active) | -11.2% (active)
28 | O=C1/C(=C/c2ccc(Cl)cc2)CCC/C1=C\c1ccc(Cl)cc1 | 48.7% | 68.9% | 96.7% | – | 88% | 62.6% | 55.8% | 87.2% | -0.252% (active) | –
29 | O=C(NC(=S)NNC(=S)NNc1ccccc1)c1ccccc1 | – | 20.9% | 59.7% | 84.8% | 89.9% | 33.4% | 71.6% | 75.4% | 19.8% | 15.2%
30 | CC(C)(C)OC(=O)N1C/C(=C\c2ccccc2)C(=O)/C(=C/c2ccccc2)C1 | – | 96.5% | 86.5% | 97.9% | 95.2% | 95.5% | 103% | 98.9% | 31% | 102%
31 | CCN(CC)CCOC(=O)c1cccnc1 | – | 97.6% | 96.4% | 90.1% | 96.1% | 103% | 107% | 101% | 91.4% | 92%
